Measurements from PubChem BioAssay.
Active and inactive are the calls of the source.

How the values were obtained:
[1] = system: PRMT1 (protein arginine N-methyltransferase 1); assay: PRMT1 binders on small-molecule microarrays, primary screen, biochemical, small-molecule microarray, 635 nm fluorescence (AID 1088); details: small-molecule microarray binding, higher = more signal;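 further: binding of Prmt1 protein to compounds spotted on small-molecule microarray slides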
[2] = yeast growth modulation, basal conditions, primary screen, YJM789 clinical isolate, OD600, 24 h (AID 1089);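 further: growth of clinical yeast isolate S. cerevisiae YJM 789 seeded 1000 cells per well; test concentration not given here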; details: S. cerevisiae YJM789 growth, higher = more signal, called active from +8 up or from −8 down
[3] = fission yeast growth modulation, primary screen, strain 972, OD600, 24 h, no modulator (AID 1090);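 further: basal condition with compound alone and no growth modifier present; test concentration not given here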; details: S. pombe 972 growth, higher = more signal, called active from +8 up or from −8 down
[4] = S. cerevisiae growth modulation with rapamycin, primary screen, strain BY4716, OD600, 96 h (AID 1091); details: higher = more signal, called active from +8 up or from −8 down; further: test concentration not given here
[5] = biological target: Torsin-1A-interacting protein 2 (Homo sapiens) (UniProt Q8NFQ8); assay: LULL1 binders on small-molecule microarray, primary screen, cell lysate, human LULL1 lysate, 635/667 nm fluorescence (AID 1092); details: hLULL1 lysate binding, 635 nm fluorescence, higher = more signal;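 further: probe is lysate of COS7 cells overexpressing human LULL1; score merges per-feature 667 nm fluorescence with signal-to-noise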
Torsin-1A-interacting protein 2 (Homo sapiens), sequence (Q8NFQ8 whole entry, looked up): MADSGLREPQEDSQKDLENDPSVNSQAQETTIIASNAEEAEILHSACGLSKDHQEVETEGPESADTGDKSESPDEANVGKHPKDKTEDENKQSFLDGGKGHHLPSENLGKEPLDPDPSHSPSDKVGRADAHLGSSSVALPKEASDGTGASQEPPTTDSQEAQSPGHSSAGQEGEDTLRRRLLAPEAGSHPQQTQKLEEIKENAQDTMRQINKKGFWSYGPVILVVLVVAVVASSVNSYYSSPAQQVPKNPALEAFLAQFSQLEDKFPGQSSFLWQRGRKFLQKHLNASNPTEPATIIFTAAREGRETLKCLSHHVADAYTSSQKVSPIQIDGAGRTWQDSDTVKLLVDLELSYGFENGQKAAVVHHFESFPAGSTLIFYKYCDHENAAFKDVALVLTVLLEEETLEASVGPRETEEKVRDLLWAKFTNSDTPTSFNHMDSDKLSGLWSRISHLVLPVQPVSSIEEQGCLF

[6] = E. coli growth modulation, two-sided OD650, primary screen, E. coli filamentation project, strain DRC41, 24 h (AID 1093); details: OD650, 24 h, higher = more signal, called active from +8 up or from −8 down;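 further: MC1000 strain lacking acrAB efflux and sulA so SOS filamentation is blocked; test concentration not given here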
[7] = small-molecule microarray binders of probe aLefty2, primary screen, biochemical, biotinylated probe, 635/667 nm fluorescence (AID 1094); details: higher = more signal;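 further: score merges spot fluorescence near 667 nm with spot signal-to-noise ratio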
[8] = system: Noggin (protein binding on small-molecule microarray); assay: Noggin binders on small-molecule microarray, primary screen, biochemical, 635/667 nm fluorescence (AID 1095); details: 635 nm fluorescence, higher = more signal;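 further: score merges 667 nm feature fluorescence with signal to noise over triplicate slides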
[9] = biological target: Neurogenic locus notch homolog protein 3 (Homo sapiens) (UniProt Q9UM47); assay: NOTCH3 binders on small-molecule microarray, primary screen, biochemical, 635/667 nm fluorescence (AID 1096); details: NOTCH3 binding, 635 nm fluorescence, higher = more signal
Neurogenic locus notch homolog protein 3 (Homo sapiens), sequence (Q9UM47 whole entry, looked up): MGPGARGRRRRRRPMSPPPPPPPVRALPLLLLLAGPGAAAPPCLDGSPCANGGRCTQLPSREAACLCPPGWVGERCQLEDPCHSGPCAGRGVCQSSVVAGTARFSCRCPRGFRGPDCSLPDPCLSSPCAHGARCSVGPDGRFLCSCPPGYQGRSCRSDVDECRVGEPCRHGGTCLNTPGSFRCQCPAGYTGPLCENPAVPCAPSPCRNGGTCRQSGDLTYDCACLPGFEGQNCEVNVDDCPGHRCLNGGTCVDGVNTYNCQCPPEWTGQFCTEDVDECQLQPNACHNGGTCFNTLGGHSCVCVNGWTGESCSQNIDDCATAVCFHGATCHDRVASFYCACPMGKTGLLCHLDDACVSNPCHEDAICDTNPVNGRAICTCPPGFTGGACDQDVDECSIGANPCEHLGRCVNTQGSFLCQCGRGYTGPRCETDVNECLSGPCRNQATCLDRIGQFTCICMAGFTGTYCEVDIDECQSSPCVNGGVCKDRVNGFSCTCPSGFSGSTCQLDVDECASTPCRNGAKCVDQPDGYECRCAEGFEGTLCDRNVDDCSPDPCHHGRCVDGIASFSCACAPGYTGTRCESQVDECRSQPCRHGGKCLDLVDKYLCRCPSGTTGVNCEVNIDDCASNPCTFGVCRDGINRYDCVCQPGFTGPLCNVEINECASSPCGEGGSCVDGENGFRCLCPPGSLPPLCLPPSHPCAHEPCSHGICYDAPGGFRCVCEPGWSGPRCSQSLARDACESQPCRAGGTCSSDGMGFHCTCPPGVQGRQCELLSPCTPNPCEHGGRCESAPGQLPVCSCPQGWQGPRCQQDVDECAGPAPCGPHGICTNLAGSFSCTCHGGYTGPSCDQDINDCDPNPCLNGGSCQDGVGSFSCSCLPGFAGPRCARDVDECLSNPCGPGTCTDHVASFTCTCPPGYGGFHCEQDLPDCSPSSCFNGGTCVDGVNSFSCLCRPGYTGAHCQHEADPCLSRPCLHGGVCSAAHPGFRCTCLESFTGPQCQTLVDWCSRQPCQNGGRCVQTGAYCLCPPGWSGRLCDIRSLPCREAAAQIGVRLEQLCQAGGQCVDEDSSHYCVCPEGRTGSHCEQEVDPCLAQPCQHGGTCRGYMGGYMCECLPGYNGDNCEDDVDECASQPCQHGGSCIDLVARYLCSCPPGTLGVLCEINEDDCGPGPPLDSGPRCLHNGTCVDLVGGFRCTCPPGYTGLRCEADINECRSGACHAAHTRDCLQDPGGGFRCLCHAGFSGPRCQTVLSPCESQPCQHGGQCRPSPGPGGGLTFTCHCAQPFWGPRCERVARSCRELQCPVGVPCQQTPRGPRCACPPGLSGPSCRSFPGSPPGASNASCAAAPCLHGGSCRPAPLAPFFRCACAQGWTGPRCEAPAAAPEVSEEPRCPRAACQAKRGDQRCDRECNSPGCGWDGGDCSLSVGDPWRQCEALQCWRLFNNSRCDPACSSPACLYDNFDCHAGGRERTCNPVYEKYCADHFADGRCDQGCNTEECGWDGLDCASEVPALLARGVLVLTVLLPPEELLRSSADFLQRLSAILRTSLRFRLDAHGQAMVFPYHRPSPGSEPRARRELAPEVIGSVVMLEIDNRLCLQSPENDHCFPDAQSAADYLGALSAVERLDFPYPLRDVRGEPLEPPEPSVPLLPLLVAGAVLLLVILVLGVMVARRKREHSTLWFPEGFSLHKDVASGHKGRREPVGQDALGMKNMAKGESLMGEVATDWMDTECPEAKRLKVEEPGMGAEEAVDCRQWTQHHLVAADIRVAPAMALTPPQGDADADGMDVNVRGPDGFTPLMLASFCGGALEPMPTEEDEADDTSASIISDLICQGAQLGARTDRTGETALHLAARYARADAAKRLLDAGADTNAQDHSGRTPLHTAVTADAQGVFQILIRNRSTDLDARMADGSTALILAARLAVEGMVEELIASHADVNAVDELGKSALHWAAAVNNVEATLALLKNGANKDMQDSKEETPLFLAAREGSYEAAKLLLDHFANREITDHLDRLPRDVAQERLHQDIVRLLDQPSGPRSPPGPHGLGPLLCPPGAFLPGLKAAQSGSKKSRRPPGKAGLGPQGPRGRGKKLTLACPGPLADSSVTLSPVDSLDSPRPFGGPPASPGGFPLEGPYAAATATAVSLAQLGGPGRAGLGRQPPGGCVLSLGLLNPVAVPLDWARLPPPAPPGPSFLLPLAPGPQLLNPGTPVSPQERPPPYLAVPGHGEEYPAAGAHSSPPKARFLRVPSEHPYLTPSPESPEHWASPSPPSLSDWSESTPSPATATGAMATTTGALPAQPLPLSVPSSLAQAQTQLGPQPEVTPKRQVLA

[10] = small-molecule microarray binders of probe aEGFR, primary screen, biochemical, biotinylated probe, 635/667 nm fluorescence (AID 1097); details: higher = more signal;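 further: probe is a biotinylated anti-EGFR antibody binding compounds printed on slides; score combines fluorescence near 667 nm and signal to noise of each spot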
[11] = system: Plasmodium falciparum Sir2 (PF13_0152, Sir2A); assay: pfSir2 binders on small-molecule microarrays, primary screen, biochemical, small-molecule microarray, 635 nm fluorescence (AID 1098); details: small-molecule microarray binding, fluorescence 635 nm; higher = more signal;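 further: score merges spot fluorescence intensity with its signal-to-noise ratio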
[12] = small-molecule microarray binders of probe aDKK1, primary screen, biochemical, biotinylated probe, 635/667 nm fluorescence (AID 1099); details: higher = more signal;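 further: score merges 667nm spot fluorescence with signal to noise across triplicate slides; reference of the scale not given here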
[13] = small-molecule microarray binders of probe aCHRDL2, primary screen, biochemical, biotinylated probe, 635/667 nm fluorescence (AID 1100); details: higher = more signal
[14] = splicing luciferase reporter signal modulators, primary screen, spliceosome inhibition project, cell-based, HEK293, splice +/- reporter (AID 1101); details: luminescence, 24 h, higher = more signal, called active from +8 up or from −8 down;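 further: HEK293 cells carrying a splicing-competent luciferase reporter gene; test concentration not given here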
[15] = biological target: Fibroblast growth factor 10 (Homo sapiens) (UniProt O15520); assay: FGF10 binders on small-molecule microarrays, primary screen, biochemical, small-molecule microarray, 635 nm fluorescence (AID 1102); details: FGF10 binding, fluorescence 635 nm, higher = more signal
Fibroblast growth factor 10 (Homo sapiens), sequence (O15520 whole entry, looked up): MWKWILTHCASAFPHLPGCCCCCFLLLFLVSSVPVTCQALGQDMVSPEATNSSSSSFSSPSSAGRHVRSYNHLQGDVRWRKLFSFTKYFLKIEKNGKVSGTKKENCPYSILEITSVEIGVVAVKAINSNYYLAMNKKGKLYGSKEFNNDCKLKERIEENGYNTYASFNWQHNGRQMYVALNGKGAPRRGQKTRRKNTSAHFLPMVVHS

[16] = system: glycogen synthase kinase-3 (GSK3A per assay name; protocol says GSK3B); assay: GSK3 binders on small-molecule microarrays, primary screen, biochemical, small-molecule microarray, 635 nm fluorescence, GSK3A (AID 1103); details: small-molecule microarray binding, fluorescence 635 nm; higher = more signal; further: the record names both GSK3A and GSK3B
[17] = biological target: Epidermal growth factor receptor (Homo sapiens) (UniProt P00533); assay: EGFR binders on small-molecule microarrays, primary screen, biochemical, small-molecule microarray, 635 nm fluorescence (AID 1104); details: EGFR binding, higher = more signal;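 further: score merges 667 nm emission intensity with spot signal to noise over triplicate slides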
Epidermal growth factor receptor (Homo sapiens), sequence (P00533 whole entry, looked up): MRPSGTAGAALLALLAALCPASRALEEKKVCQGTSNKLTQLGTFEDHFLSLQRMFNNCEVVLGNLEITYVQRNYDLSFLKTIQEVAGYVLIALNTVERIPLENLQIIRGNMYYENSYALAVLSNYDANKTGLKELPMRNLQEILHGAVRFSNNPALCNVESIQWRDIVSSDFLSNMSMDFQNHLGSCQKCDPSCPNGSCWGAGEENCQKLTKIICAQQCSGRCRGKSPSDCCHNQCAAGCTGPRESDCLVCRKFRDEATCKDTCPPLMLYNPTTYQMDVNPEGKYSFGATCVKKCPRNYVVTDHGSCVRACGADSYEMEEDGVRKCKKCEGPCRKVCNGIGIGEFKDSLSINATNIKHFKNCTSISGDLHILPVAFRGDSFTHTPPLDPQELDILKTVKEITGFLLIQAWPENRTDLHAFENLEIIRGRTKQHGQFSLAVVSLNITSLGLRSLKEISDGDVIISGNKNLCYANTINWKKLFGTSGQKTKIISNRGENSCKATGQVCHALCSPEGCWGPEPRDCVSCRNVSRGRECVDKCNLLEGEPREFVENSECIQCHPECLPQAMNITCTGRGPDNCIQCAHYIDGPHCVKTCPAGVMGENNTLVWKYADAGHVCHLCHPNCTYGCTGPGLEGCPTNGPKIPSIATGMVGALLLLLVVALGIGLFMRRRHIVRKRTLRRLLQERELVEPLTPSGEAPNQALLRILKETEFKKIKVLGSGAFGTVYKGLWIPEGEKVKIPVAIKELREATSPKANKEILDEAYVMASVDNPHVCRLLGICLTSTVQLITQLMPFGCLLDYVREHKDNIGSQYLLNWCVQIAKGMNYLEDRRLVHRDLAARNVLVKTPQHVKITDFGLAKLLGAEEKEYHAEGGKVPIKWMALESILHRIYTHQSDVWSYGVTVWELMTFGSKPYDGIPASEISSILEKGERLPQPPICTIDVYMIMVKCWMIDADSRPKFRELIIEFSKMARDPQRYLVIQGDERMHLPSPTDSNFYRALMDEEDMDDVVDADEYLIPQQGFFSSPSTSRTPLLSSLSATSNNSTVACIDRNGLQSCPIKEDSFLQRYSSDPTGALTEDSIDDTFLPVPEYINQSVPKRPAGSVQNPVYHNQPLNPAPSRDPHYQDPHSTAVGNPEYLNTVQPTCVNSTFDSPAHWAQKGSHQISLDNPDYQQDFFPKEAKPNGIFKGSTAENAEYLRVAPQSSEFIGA

[18] = biological target: Follistatin-related protein 3 (Homo sapiens) (UniProt O95633); assay: FSTL3 binders on small-molecule microarrays, primary screen, biochemical, small-molecule microarray, 635 nm fluorescence (AID 1105); details: FSTL3 binding, higher = more signal;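 further: score merges emission near 667 nm and signal to noise per printed spot across three slides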
Follistatin-related protein 3 (Homo sapiens), sequence (O95633 whole entry, looked up): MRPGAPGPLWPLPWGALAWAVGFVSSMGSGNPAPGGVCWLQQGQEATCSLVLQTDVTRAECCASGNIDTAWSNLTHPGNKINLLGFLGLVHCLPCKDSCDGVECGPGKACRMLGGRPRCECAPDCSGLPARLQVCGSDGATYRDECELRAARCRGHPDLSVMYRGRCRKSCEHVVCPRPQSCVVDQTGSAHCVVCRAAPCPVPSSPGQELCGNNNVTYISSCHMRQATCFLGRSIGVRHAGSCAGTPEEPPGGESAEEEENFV

[19] = biological target: Dickkopf-related protein 1 (Homo sapiens) (UniProt O94907); assay: DKK1 binders on small-molecule microarrays, primary screen, biochemical, small-molecule microarray, 635 nm fluorescence scan (AID 1106); details: DKK1 binding, higher = more signal;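 further: score merges emission near 667 nm with signal to noise over three replicate slides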
Dickkopf-related protein 1 (Homo sapiens), sequence (O94907 whole entry, looked up): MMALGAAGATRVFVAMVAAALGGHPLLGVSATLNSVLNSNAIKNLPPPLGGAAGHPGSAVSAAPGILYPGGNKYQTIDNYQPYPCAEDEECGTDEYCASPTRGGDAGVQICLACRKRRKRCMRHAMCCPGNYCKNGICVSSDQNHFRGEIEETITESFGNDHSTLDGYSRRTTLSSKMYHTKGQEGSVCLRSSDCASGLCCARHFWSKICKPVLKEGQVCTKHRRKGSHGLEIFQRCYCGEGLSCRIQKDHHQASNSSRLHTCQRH

[20] = system: Inhibin beta A chain (activin A); assay: INHBA (activin A) binders on microarrays, primary screen, biochemical, small-molecule microarray, 635 nm fluorescence scan (AID 1107); details: small-molecule microarray binding, higher = more signal;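 further: mouse activin A protein probed at 4.33 µg/mL on printed slides; score merges bound-protein fluorescence near 667 nm with spot signal-to-noise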

| Compound | composite z-score [1] | z-score [2] | z-score [3] | z-score [4] | composite z-score [5] | z-score [6] | composite z-score [7] | composite z-score [8] | composite z-score [9] | composite z-score [10] | composite z-score [11] | composite z-score [12] | composite z-score [13] | z-score [14] | composite z-score [15] | composite z-score [16] | composite z-score [17] | composite z-score [18] | composite z-score [19] | composite z-score [20] |
| --- | --- | --- | --- | --- | --- | --- | --- | --- | --- | --- | --- | --- | --- | --- | --- | --- | --- | --- | --- | --- |
| COCCOC(=O)N1C(=O)[C@@]2(c3cc(C#CC4=CCCCC4)ccc31)[C@H](c1ccccc1OCCO)N1[C@H](c3ccccc3)[C@H](c3ccccc3)OC(=O)[C@H]1[C@@H]2C(=O)Nc1nc2ccccc2s1 | 1.29 | 0.478 (inactive) | 0.615 (inactive) | 1.29 (inactive) | 2.66 | -0.15 (inactive) | 0.0274 | 1.05 | 1.06 | -0.0728 | 1.09 | -0.148 | -0.226 | -1.62 (inactive) | 1.08 | 0.69 | 0.416 | 0.981 | 0.506 | 0.936 |
| COc1ccc([Si](C)(C)[C@@H]2[C@@H](CC(=O)N3Cc4ccccc4C[C@H]3CO)O[C@]3(C(=O)N(Cc4cccc(N5C(=O)c6cccc7cccc5c67)c4)c4ccccc43)[C@H]2C)cc1 | 1.56 | -0.258 (inactive) | 0.93 (inactive) | 2.43 (inactive) | 1.6 | -0.342 (inactive) | -0.0144 | 1.08 | 1.09 | 0.0276 | 1.25 | -0.199 | 0.208 | 0.93 (inactive) | 0.579 | 0.313 | 0.982 | 1.43 | 1.43 | 0.636 |
| O=C(N1CCCCC1)[C@@]1(CCS(=O)(=O)c2ccccc2)COC(c2ccc(OCCCO)cc2)=N1 | 1.54 | -0.612 (inactive) | -1.25 (inactive) | -0.0556 (inactive) | 2.84 | 1.23 (inactive) | 0.369 | 1.04 | 0.841 | 0.219 | 1.38 | 1.12 | 1.21 | 1.74 (inactive) | 0.96 | 1.02 | -0.075 | 0.348 | 0.495 | 1.21 |
| Cc1ccc(S[C@]2(C(=O)NCC(F)(F)F)CC(=O)N(Cc3ccccc3)[C@@H]2c2ccc(CO)cc2I)cc1 | 0.29 | -3.01 (inactive) | -2.23 (inactive) | 0.854 (inactive) | 1.62 | -0.161 (inactive) | 0.496 | -0.315 | 0.233 | -0.118 | 1.37 | 0.307 | 0.264 | -0.432 (inactive) | -0.376 | -0.342 | -0.592 | -0.507 | -0.813 | 0.548 |
| C=CCC(OC(C)=O)[C@@H]1[C@@H](N(Cc2ccc(-c3ccccc3)cc2)C(=O)Cc2ccc(F)cc2)c2cc(OCCCO)ccc2N1C(=O)Cc1ccc(OC)cc1 (stereo not given in full) | -0.712 | 0.111 (inactive) | 0.278 (inactive) | -0.0946 (inactive) | 0.311 | 0.245 (inactive) | 0.0731 | -0.128 | -0.241 | -0.204 | -0.383 | -0.129 | 0.0545 | -0.599 (inactive) | -0.0269 | 0.0082 | -0.244 | 0.359 | -0.139 | 1.14 |
| C=CCC(OC(C)=O)[C@@H]1[C@@H](N(Cc2cccc3ccccc23)C(=O)Cc2ccc(F)cc2)c2cc(OCCCO)ccc2N1C(=O)c1ccc2ccccc2n1 (stereo not given in full) | -0.293 | -0.145 (inactive) | 0.732 (inactive) | -0.342 (inactive) | 0.511 | 0.265 (inactive) | 0.15 | -0.283 | 0.104 | -0.0897 | 0.12 | 0.195 | 0.429 | 0.866 (inactive) | -0.0905 | -0.329 | -0.06 | -0.159 | -0.305 | 1.36 |
| CC(C)(C)N1CC=CC23O[C@@H]4C=CCCOC(=O)C4[C@H]2C(=O)N(CCO)[C@@H]3C1=O (stereo not given in full) | 0.13 | -0.125 (inactive) | -0.229 (inactive) | -0.0913 (inactive) | -1.67 | 0.976 (inactive) | -0.267 | -0.365 | -0.696 | -0.112 | -1.04 | -0.106 | -0.254 | 0.288 (inactive) | -0.385 | -0.649 | -0.306 | -0.959 | -0.492 | 0.0863 |
| CCCCC(=C=CC[C@@H](O)c1ccccc1OCCO)C[C@@H](O)COCc1ccccc1 | 1.13 | -1.69 (inactive) | -2.1 (inactive) | -1.26 (inactive) | 1.91 | 1.31 (inactive) | -0.166 | 0.404 | 0.185 | -0.209 | 1.15 | -0.126 | 0.142 | -0.705 (inactive) | 0.114 | -0.158 | -1.14 | -0.126 | -0.498 | 0.596 |
| COC(=O)[C@H](Cc1ccccc1)N1CC(/C=C/C2CC2)=C[C@H]1[C@H](O)Cc1ccccc1 | 1.54 | -0.457 (inactive) | -3.67 (inactive) | -0.677 (inactive) | 1.18 | -0.25 (inactive) | -0.161 | 0.961 | 0.899 | -0.0343 | 0.728 | -0.0559 | -0.165 | 20.9 (active) | 0.697 | 0.368 | 0.237 | 0.702 | 0.734 | 0.597 |
| [N-]=[N+]=Nc1ccccc1[C@H]1OC(c2ccc(OCCCO)cc2)=N[C@@]1(Cc1ccccc1)C(=O)N1CCCCC1 | 1.54 | -2.09 (inactive) | 0.708 (inactive) | 2.21 (inactive) | 3.29 | 0.774 (inactive) | 0.339 | 0.94 | 1.08 | 0.286 | 0.813 | 1.04 | 1.13 | 1.35 (inactive) | 1.45 | 0.99 | 0.422 | 1.11 | 1.18 | 1.03 |
